This note sets out measurements from PubChem BioAssay (Tox21).

“And” between values parts separate entries of the source, which are not always exact repeats. Equal values may be shown once. Some structures have more than one record in an assay (separate samples or runs), and their calls can disagree. The source made the active and inactive calls. Unless noted, calls follow the shape of the dose curve; as a rule, active = well fitted curve in the direction sought with a large enough effect in the repeat runs; inconclusive = weak or mixed curves; inactive = no such curve, though single readings can be large; an effect the other way counts as inactive or inconclusive.

Assay [1] in a line: qHTS assay to identify small molecule antagonists of the thyroid receptor (TR) signaling pathway (AID 743065). Also: nearly all actives have a fitted effect of over 55% in size. Also: potency is read from the fitted curve at half-maximal effect. A digest of the protocol:
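Antagonism measured as loss of luciferase signal in GH3 cells stably carrying a TRE-luciferase reporter, co-treated with compound and T3 (1 nM final) for 23.5 h at 37 C. Viability was read in the same well by CellTiter-Fluor.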
For orientation: qHTS replaces the single test concentration by a dilution series.

The test system of assay [2] is thyroid hormone receptor (rat, GH3 cells). As to the kind of experiment: qHTS assay to identify small molecule agonists of the thyroid receptor (TR) signaling pathway (AID 743066; calls by dose curve).
Assay [3] is described as follows: qHTS assay to identify small molecule antagonists of the estrogen receptor alpha (ER-alpha) signaling pathway - cell viability counter screen (AID 743074; calls by dose curve;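 also: HEK293 cells carrying ER-alpha-UAS-bla reporter stimulated with 17beta-estradiol; nearly all actives have a fitted effect of over 45% in size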).
The target in assay [4] is Estrogen receptor (Homo sapiens) (UniProt P03372). As to the kind of experiment: qHTS assay to identify small molecule agonists of the estrogen receptor alpha (ER-alpha) signaling pathway (AID 743075; calls by dose curve;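 also: HEK293 GripTite cells with ER-alpha and UAS-driven beta-lactamase reporter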; also: potency is read from the fitted curve at half-maximal effect).
Assay [5] shares this target. The assay is described as follows: qHTS assay to identify small molecule agonists of the estrogen receptor alpha (ER-alpha) signaling pathway using the BG1 cell line (AID 743079). Also: nearly all actives have a fitted effect of over 20% in size. Also: potency is read from the fitted curve at half-maximal effect.
Assay [6] in a line: qHTS assay to identify small molecule antagonists of the estrogen receptor alpha (ER-alpha) signaling pathway using the BG1 cell line (AID 743080; calls by dose curve;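 also: BG1 cells stimulated with 17beta-estradiol alongside compound; nearly all actives have a fitted effect of over 25% in size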; also: potency is read from the fitted curve at half-maximal effect). A digest of the protocol: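 Quantitative HTS on the Tox21 10K library: BG1 cells with endogenous ER-alpha and ERE-luciferase reporter, 17beta-estradiol stimulation, 21.5 h compound exposure, luminescence endpoint with parallel fluorescence cytotoxicity counter-read.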

Another assay deals with Aromatase (Homo sapiens) (UniProt P11511). As to the kind of experiment: qHTS assay to identify aromatase inhibitors (AID 743083). Also: nearly all actives have a fitted effect of over 55% in size. Also: potency is read from the fitted curve at half-maximal effect.
Assay [7] deals with Aryl hydrocarbon receptor (Homo sapiens) (UniProt P35869). The assay is described as follows: qHTS assay to identify small molecule that activate the aryl hydrocarbon receptor (AhR) signaling pathway (AID 743085). Also: nearly all actives have a fitted effect of over 15% in size. Also: potency is read from the fitted curve at half-maximal effect.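 As to activation: HG2L7.5c1 human HepG2 liver cells with stably integrated DRE-driven firefly reporter; series mostly up to about 70 µM.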 A digest of the protocol: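 HepG2 cells stably carrying a 20-DRE firefly luciferase reporter (HG2L7.5c1) treated with compound for 24 hr at 37C. Luciferase read by ONE-Glo luminescence, with CellTiter-Fluor viability read first.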

The nature of assay [8]: qHTS assay for small molecule agonists of the antioxidant response element (ARE) signaling pathway - cell viability counter screen (AID 743203; calls by dose curve; also: nearly all actives have a fitted effect of over 55% in size; also: potency is read from the fitted curve at half-maximal effect). A digest of the protocol:
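Seeded at 2,000 cells/well, ARE-bla HepG2 cells were incubated 5 hrs before compound addition. After 16 hrs of treatment at 37C with 5% CO2, CellTiter-Glo reagent was added and luminescence read 30 min later.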

Assay [9] in a line: qHTS assay to identify small molecule agonists of the peroxisome proliferator-activated receptor delta (PPARd) signaling pathway - cell viability counter screen (AID 743211). Also: nearly all actives have a fitted effect of over 55% in size. Also: potency is read from the fitted curve at half-maximal effect. A digest of the protocol: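 PPARd-bla HEK293H cells (3000/well) were pre-incubated 5 h at 37 C, then exposed to compound for 17 h at 37 C. After 2 h with LiveBLAzer substrate, CellTiter-Glo was added to the same wells; luminescence read after 30 min at room temperature.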

Assay [10] is described as follows: qHTS assay to identify small molecule antagonists of the estrogen receptor alpha (ER-alpha) signaling pathway using the BG1 cell line - cell viability counter screen (AID 743081).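 Also: compound given together with 17beta-estradiol as the ER stimulus; series mostly up to about 70 µM; nearly all actives have a fitted effect of over 45% in size.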
Assay [11] in a line: qHTS assay to identify aromatase inhibitors - cell viability counter screen (AID 743084). Also: potency is read from the fitted curve at half-maximal effect.
Assay [12] in a line: qHTS assay to identify small molecule that activate the aryl hydrocarbon receptor (AhR) signaling pathway - cell viability counter screen (AID 743086). Also: nearly all actives have a fitted effect of over 45% in size. Also: potency is read from the fitted curve at half-maximal effect. A digest of the protocol:
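Cytotoxicity counter screen: CellTiter-Fluor signal (30 min, 37 C) in 4000 HepG2 cells/well carrying the DRE-luciferase reporter, following 24 h compound exposure at 37 C.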

Assay [13] deals with Peroxisome proliferator-activated receptor gamma (Homo sapiens) (UniProt P37231). The assay is described as follows: qHTS assay to identify small molecule agonists of the peroxisome proliferator-activated receptor gamma (PPARg) signaling pathway (AID 743094; active = well fitted activation curve with a large enough effect in the signal ratio in the repeat runs, not every such curve was filed as active; inconclusive = weak or mixed curves, or effect the other way; inactive = no such curve, though single readings can be large or run the other way; the % refers to the signal ratio). A digest of the protocol: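 Quantitative HTS agonist mode: stable HEK293H line with UAS-beta-lactamase reporter under PPARg control, 17 h compound exposure at 37C, fluorescence after 1 h FRET substrate loading at room temperature.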

Assay [14] can be described thus: qHTS assay to identify small molecule antagonists of the peroxisome proliferator-activated receptor gamma (PPARg) signaling pathway - cell viability counter screen (AID 743194). Also: nearly all actives have a fitted effect of over 55% in size. Also: potency is read from the fitted curve at half-maximal effect. A digest of the protocol: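 Viability was measured as CellTiter-Glo luminescence in GeneBLAzer PPARg UAS-bla HEK293H cells. These cells had been exposed 17 h at 37 C to compounds together with rosiglitazone at 50 nM final, with the beta-lactamase readout taken in the same wells.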

The nature of assay [15]: qHTS assay for small molecule agonists of the antioxidant response element (ARE) signaling pathway (AID 743202; active = well fitted activation curve with a large enough effect in the signal ratio in the repeat runs, not every such curve was filed as active; inconclusive = weak or mixed curves, or effect the other way; inactive = no such curve, though single readings can be large or run the other way; the % refers to the signal ratio; also: potency is read from the fitted curve at half-maximal effect). A digest of the protocol:
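An ARE-responsive beta-lactamase gene stably integrated in HepG2 cells serves as reporter. After 5 h plating and 16 h compound incubation at 37 C, fluorescence of the B/G FRET substrate was measured.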

Assay [16] in a line: qHTS assay for small molecule activators of the heat shock response signaling pathway (AID 743210; active = well fitted activation curve with a large enough effect in the signal ratio in the repeat runs, with a control signal flat, not every such curve was filed as active; inconclusive = weak or mixed curves; the % refers to the signal ratio;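 also: HeLa cells with beta-lactamase reporter driven by heat shock elements; series mostly up to about 63 µM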). A digest of the protocol:
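In HSE-bla HeLa cells, 5 h compound incubation (37 C) precedes addition of LiveBLAzer B/G substrate; after 2.5 h at room temperature, fluorescence intensity indicates reporter induction.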

Assay [17] concerns the target Peroxisome proliferator-activated receptor gamma (Homo sapiens) (UniProt P37231). As to the kind of experiment: qHTS assay to identify small molecule antagonists of the peroxisome proliferator-activated receptor gamma (PPARg) signaling pathway (AID 743191; calls by dose curve; also: nearly all actives have a fitted effect of over 30% in size; also: potency is read from the fitted curve at half-maximal effect). A digest of the protocol: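 Beta-lactamase reporter under UAS control in HEK293H PPARg-bla cells; compound treatment 17 h at 37C. Read-out: fluorescence intensity after 1 h room-temperature incubation with LiveBLAzer B/G FRET substrate.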

Assay [18] can be described thus: qHTS assay for small molecule activators of the heat shock response signaling pathway - cell viability counter screen (AID 743209). Also: nearly all actives have a fitted effect of over 50% in size. Also: potency is read from the fitted curve at half-maximal effect. A digest of the protocol:
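First, HSE-bla HeLa cells were seeded at 1500 cells/well and kept overnight at 37 C. Next, compounds were pinned in and incubated 5 h. After the FRET substrate step, CellTiter-Glo was added and luminescence read 30 min later.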

Aromatase (Homo sapiens), sequence (P11511 whole entry, looked up): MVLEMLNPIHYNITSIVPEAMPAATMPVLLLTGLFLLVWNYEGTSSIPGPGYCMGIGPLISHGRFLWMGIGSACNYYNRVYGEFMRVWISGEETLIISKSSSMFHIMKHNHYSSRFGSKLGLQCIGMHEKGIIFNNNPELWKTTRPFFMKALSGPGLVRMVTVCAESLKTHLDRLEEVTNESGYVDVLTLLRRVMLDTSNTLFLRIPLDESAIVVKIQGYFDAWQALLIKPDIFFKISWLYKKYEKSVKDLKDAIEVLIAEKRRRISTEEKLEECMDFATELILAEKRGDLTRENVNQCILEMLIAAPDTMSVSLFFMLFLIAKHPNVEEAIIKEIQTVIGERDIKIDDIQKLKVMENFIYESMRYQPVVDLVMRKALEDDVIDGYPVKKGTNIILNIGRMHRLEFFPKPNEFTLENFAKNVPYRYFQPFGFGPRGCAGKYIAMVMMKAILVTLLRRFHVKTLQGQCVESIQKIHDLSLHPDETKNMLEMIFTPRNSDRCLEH
Aryl hydrocarbon receptor (Homo sapiens), sequence (P35869 whole entry, looked up): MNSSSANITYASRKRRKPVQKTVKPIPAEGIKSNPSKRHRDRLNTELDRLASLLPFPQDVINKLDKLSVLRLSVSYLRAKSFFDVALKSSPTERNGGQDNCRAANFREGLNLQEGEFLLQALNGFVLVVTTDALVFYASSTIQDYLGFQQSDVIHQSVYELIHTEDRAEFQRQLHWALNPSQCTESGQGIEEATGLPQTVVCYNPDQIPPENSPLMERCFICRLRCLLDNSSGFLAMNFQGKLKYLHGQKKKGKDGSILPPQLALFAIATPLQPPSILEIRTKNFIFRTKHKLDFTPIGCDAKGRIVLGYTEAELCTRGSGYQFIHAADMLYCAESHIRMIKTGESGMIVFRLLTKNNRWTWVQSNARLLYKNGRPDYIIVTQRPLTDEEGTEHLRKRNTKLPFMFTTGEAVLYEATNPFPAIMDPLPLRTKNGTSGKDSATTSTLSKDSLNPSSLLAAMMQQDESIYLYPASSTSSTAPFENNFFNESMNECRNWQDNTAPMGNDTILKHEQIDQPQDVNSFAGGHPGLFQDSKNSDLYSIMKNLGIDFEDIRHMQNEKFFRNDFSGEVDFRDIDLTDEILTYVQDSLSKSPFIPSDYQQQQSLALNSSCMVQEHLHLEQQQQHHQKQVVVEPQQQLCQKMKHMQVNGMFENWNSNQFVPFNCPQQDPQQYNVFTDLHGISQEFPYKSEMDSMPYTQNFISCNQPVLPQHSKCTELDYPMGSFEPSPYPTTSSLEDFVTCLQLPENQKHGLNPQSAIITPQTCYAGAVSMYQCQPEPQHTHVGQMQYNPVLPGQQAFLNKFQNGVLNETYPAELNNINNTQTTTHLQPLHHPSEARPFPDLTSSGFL
Peroxisome proliferator-activated receptor gamma (Homo sapiens), sequence (P37231 whole entry, looked up): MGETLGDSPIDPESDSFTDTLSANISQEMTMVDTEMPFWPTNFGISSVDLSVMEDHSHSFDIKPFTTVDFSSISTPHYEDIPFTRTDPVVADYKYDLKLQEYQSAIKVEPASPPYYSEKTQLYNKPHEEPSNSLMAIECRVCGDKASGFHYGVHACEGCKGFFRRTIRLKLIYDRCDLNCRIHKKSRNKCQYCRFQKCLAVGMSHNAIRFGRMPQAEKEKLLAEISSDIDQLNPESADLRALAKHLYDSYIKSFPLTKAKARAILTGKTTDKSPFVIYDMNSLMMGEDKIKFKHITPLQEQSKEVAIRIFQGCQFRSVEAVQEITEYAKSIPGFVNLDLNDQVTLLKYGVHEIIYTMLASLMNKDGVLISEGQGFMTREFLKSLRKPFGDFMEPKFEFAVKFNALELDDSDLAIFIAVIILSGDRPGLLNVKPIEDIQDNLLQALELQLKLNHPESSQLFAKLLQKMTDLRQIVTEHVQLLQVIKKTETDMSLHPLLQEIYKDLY
Estrogen receptor (Homo sapiens), sequence (P03372 whole entry, looked up): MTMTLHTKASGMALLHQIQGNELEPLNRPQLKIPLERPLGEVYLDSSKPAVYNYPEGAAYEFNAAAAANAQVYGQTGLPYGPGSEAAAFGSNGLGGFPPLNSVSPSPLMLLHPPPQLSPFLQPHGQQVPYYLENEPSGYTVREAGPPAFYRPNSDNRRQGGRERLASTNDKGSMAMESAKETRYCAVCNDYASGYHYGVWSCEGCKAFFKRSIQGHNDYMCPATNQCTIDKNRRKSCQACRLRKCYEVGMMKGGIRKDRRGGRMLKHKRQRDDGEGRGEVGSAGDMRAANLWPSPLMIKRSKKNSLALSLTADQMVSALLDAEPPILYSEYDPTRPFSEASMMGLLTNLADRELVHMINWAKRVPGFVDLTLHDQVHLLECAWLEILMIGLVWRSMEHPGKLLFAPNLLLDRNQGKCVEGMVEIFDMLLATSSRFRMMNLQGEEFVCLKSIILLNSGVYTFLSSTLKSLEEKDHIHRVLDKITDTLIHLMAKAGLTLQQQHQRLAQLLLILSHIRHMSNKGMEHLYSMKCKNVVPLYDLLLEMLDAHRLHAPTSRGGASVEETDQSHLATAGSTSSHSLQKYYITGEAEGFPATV

As for `O=C1OC2(c3ccc(O)cc3Oc3cc(O)ccc32)c2ccccc21`, the Potency result (in [1]; in assay [2]; in assay [3]; in [4]; in assay [6]; with Aromatase (Homo sapiens)) was “inactive” throughout. Moreover, the Potency result in [7], in assay [8] and in assay [9] was “inactive” each time. In assay [5], the Potency result is “inactive and 23.7 µM (active)”.

Consider `CCCCC/C=C/CC1CC(=O)OC1=O` (stereo not given), for which the Potency entry in assay [1], in assay [2], in [3], in [4], in [5] and in assay [6] was “inactive” throughout. The Potency result (in [10]; in the assay with Aromatase (Homo sapiens); in assay [11]; in assay [7]; in assay [12]; in assay [13]) was “inactive” each time. Further, the Potency entry in [14], in assay [15], in assay [16] and in [9] was “inactive” in each case.

Consider `O=C(OCc1ccccc1)c1ccc(O)cc1`, for which the Potency result (in assay [1]; in [2]; in [3]; in [10]; with Aromatase (Homo sapiens); in assay [11]) was “inactive” each time. Further, the Potency result in assay [7], in assay [12], in assay [13], in assay [14], in [15] and in assay [8] was “inactive” each time. Besides, the Potency result in assay [16] and in [9] was “inactive” each time. The Potency in assay [4] is 54.9 µM [inconclusive] (active); in assay [5] it was 10.6 µM (active) and 12.2 µM (active); in [17], 43.6 µM (active).

For the compound `O=C(Cl)c1cccc(C(=O)Cl)c1`, the Potency result (in assay [1]; in assay [2]; in assay [3]; in assay [10]; with Aromatase (Homo sapiens); in assay [11]) was “inactive” throughout. Also, the Potency entry in assay [7], in assay [12], in assay [13], in assay [17], in assay [14] and in assay [15] was “inactive” each time. The Potency result in [8], in assay [18], in assay [16] and in [9] was “inactive” in each case.

Take `O=C(O[C@@H]1Cc2c(O)cc(O)cc2O[C@@H]1c1cc(O)c(O)c(O)c1)c1cc(O)c(O)c(O)c1`: the Potency is 27.4 µM (active) and 26.3 µM (active) in [1]; 30.7 µM (active) and 46.8 µM (active) in [11]; 34.4 µM (active) and 41.7 µM (active) in assay [12]. Also, the Potency result in assay [2], in assay [3], in [4], in assay [5], in [6] and in assay [10] was “inactive” in each case. For the same compound, the Potency entry (with Aromatase (Homo sapiens); in assay [7]; in assay [13]; in [14]; in assay [8]; in assay [18]) was “inactive” each time. Besides, the Potency result in assay [16] and in assay [9] was “inactive” in each case.

With `CC(C)(O)CCC(C)(C)O`, the Potency entry in assay [1], in [2], in assay [3], in assay [4], in assay [5] and in [6] was “inactive” each time. The Potency entry (in [10]; with Aromatase (Homo sapiens); in assay [11]; in assay [7]; in [12]; in assay [13]) was “inactive” each time. For the same compound, the Potency result in assay [14], in assay [15], in [8], in assay [16] and in assay [9] was “inactive” throughout.

On to `NNCCc1ccccc1`, for which the Potency is 30.7 µM (active) in assay [1]; 10.1 µM (active) and 30.7 µM (active) in assay [7]. Besides, the Potency entry (in assay [2]; in assay [3]; in [10]; with Aromatase (Homo sapiens); in assay [11]; in assay [12]) was “inactive” throughout. In addition, the Potency entry in assay [13], in [17], in assay [14], in assay [15], in [8] and in [18] was “inactive” throughout. The Potency result in assay [16] and in assay [9] was “inactive” in each case.

As to `C=CC(=O)OCCCCCCOC(=O)C=C`, the Potency in [1] was 27.6 µM (active) and 43.3 µM (active); in assay [15], 10.9 µM (active); in assay [18] it was 17.4 µM (active); in assay [9] it was 49.6 µM (active). For the same compound, the Potency result in [2], in assay [3], in [5], in assay [10], in [7] and in assay [12] was “inactive” throughout. Further, the Potency result in [14] and in [8] was “inactive” in each case.

With `c1cc(C(c2ccc(OCC3CO3)cc2)C(c2ccc(OCC3CO3)cc2)c2ccc(OCC3CO3)cc2)ccc1OCC1CO1` (stereo not given), the Potency in assay [1] was 20.1 µM (active) and 21.7 µM (active); in assay [5], 20.1 µM (active) and 21.7 µM (active). Besides, the Potency result (in assay [2]; in [3]; in [4]; in [10]; with Aromatase (Homo sapiens); in assay [11]) was “inactive” each time. The Potency entry in assay [12], in assay [14], in [8], in assay [18] and in assay [9] was “inactive” in each case.

As to `CC1=CC(=O)c2ccccc2C1=O`, the Potency was 21.1 µM (active) and 13.7 µM (active) in [1]; 29.8 µM (active) in [6]; “inactive and 19.3 µM (active)” in the assay with Aromatase (Homo sapiens); “inactive and 24.3 µM (active)” in assay [11]; 6.68 µM (active) and 24.3 µM (active) in [7]; 11 µM (active) and 26.6 µM (active) in assay [14]. Moreover, the Potency was 9.44 µM (active) in assay [15]; 24.3 µM (active) and 29.8 µM (active) in assay [8]; 15.5 µM (active) and 2.66 µM (active) in [18]; 19.5 µM (active) and 26.6 µM (active) in assay [9]. Also, the Potency result in [2], in [3], in assay [10], in assay [12] and in assay [13] was “inactive” each time.

On to `CCCCCCCCCCCCCCCCCl`, for which the Potency entry in [1], in assay [2], in assay [3], in [4], in [5] and in [6] was “inactive” throughout. In addition, the Potency entry (in [10]; with Aromatase (Homo sapiens); in assay [11]; in [12]; in assay [13]; in assay [17]) was “inactive” in each case. The Potency result in [14], in assay [15], in [18], in [16] and in assay [9] was “inactive” throughout.

Take `CCC(=O)/C=C/C1C(C)=CCCC1(C)C` (stereo not given): the Potency entry (in assay [1]; in [2]; in assay [3]; in assay [10]; with Aromatase (Homo sapiens); in [11]) was “inactive” throughout. Moreover, the Potency result in assay [7], in assay [12], in assay [13], in [17], in assay [14] and in assay [15] was “inactive” each time. The Potency entry in assay [8], in assay [18], in assay [16] and in assay [9] was “inactive” each time.

On to `CNC1(C)C2CCC(C2)C1(C)C` (stereo not given), for which the Potency entry (in assay [1]; in [2]; in [3]; in assay [10]; in the assay with Aromatase (Homo sapiens); in [11]) was “inactive” in each case. The Potency entry in [12], in [13], in assay [17], in assay [15], in assay [18] and in [16] was “inactive” in each case. The Potency result in assay [9] was “inactive”.
